aSyn UTR act = Activators via SNCA 5'UTR binding, MLPCN; alpha-synuclein 5'UTR reporter, activators screen; activity score, % (tested at 7.5 µM), hits read low; 300,000 compounds, 7.1% hits; in the data active = activity score below about -60%
* hit, by the source's call; ! = not active in a repeat. A selection follows.

SMILES	aSyn UTR act
CC(=O)Nc1nc(COc2ccccc2)cs1	-137*
c1ccc2c(c1)Cn1c-2nc2ccccc21	-124*
COCCNC(=S)Nc1ccc(N2CCCCC2)cc1	-173*
Cc1ccc(C)c(Cn2nnc(C(=O)Nc3ccc4c(c3)OCCO4)c2N)c1	-106*
CCOc1cccc2sc(N(CCCN(C)C)C(=O)c3ccc(S(=O)(=O)N4CCc5ccccc5C4)cc3)nc12	58
Fc1ccc(C(CCCn2nnc(-c3cccnc3)n2)c2ccc(F)cc2)cc1	-103*
O=C(Cc1nc2ccccc2[nH]1)c1ccc([N+](=O)[O-])cc1	-90*
O=C(CCl)Nc1cccc2ncccc12	-95*
Nc1ccc2oc3ccccc3c2c1	-101*
Cn1cnnc1SCC(=O)Nc1ccc2nc(SCc3ccccc3)sc2c1	-142*
COc1ccc(-c2cc3cc(OC)c(OC)cc3cn2)cc1OC	-140*
N#CC(Cc1ccc(OC(F)F)cc1)c1nc2ccccc2[nH]1 (configuration not stated)	-157*
Cc1nc2c(-c3ccc(F)cc3)cnn2c2c1CCC2	-87*
COc1ccc(C2C(C#N)=C(N)N(c3ccccc3)C3=C2C(=O)CCC3)cc1Cn1cc([N+](=O)[O-])cn1 (configuration not stated)	58
O=C(Nc1ccc(-c2nc3ccccc3s2)c(O)c1)C1=COCCO1	-80*
CC(=O)c1cccc(OCc2cc(C(=O)N(C)CCC3CCOCC3)no2)c1	-86*
CCOc1ccc2nc(SCc3ccc(F)cc3)sc2c1	-68*
COc1cc2oc3ccccc3c(=O)c2cc1OC	-120*
COc1ccc(OCc2cc(C(=O)NC(C)c3csc(C)n3)no2)c(Cl)c1 (configuration not stated)	-119*
O=C(CNc1ccc2c(c1)OCO2)N/N=C\c1cn(Cc2ccccc2)c2ccccc12	81
CC1CCCN(c2ncnc3c2cnn3-c2ccccc2)C1 (configuration not stated)	61
CC(=O)c1cnc2cc(-c3ccc(Cl)cc3)nn2c1C	-95*
O=C(C1=NNCC1c1ccccc1)C1OC1c1ccccc1 (configuration not stated)	-83*
O=C(c1ccc(S(=O)(=O)c2ccccc2Cl)c([N+](=O)[O-])c1)N1CCCCCC1	-98*
CCc1nnc(NC(=O)C2Cc3ccccc3CN2S(=O)(=O)c2cccs2)s1 (configuration not stated)	-105*
SMILES	aSyn UTR act
Cc1c(C(=O)O)cccc1-c1ccc(/C=N/n2cnnc2)o1	-79*
CCCOc1ccc(-c2nnc(-c3ccncc3)o2)cc1	-80*
C/C(=N\Nc1nc(-c2ccccn2)nc2ccccc12)c1ccc(F)cc1	75
COc1ccc(/C=C2\SC(=S)N(CCCC(=O)Nc3ccc(O)cc3)C2=O)cc1	78
c1ccc(Nc2nc(CSc3ncn[nH]3)cs2)cc1	-135*
CC#CC(=O)N1CCC(C(=O)Nc2ccc(Oc3ccccc3)nc2)CC1	-175*
O=C(NC1CCCCCCC1)c1cccc(Cl)c1	-166*
CC1(C)Cc2nc3sc4c(=O)n(CC(=O)NCc5ccco5)cnc4c3cc2CO1	-100*
O=C(Oc1ccc(OC(=O)C2CCC2)cc1)C1CCC1	-65*
Cc1ccc(-c2nnc(N(C)C(=O)c3ccncc3)s2)cn1	-77*
O=C(CSc1nnnn1C1CCCC1)c1ccc2c(c1)OCCO2	-102*
Fc1cccc(Nc2cc(-n3cccn3)ncn2)c1	-147*
C=CCSc1nnc(-c2cc3c(s2)-c2ccccc2CC3)o1	-104*
O=C(Nc1ccc(Cl)c(Cl)c1)c1ccc2c(c1)OCO2	-133*
COC(=O)c1ccc(NC(=S)Nc2ccccn2)cc1	-171*
COC(=O)c1cccc(N/C=C(\[N+](=O)[O-])S(=O)(=O)c2ccccc2)c1	-62*
Cc1ccnc(NC(=O)CCc2c[nH]c3ccccc23)c1	-71*
Nc1ccn([C@@H]2O[C@H](CO)[C@@H](O)[C@@H]2O)c(=O)n1	81
NNC(=O)c1cc2cc3ccccc3nc2s1	-94*
O=C(c1cc2cc(Br)ccc2o1)N1CCCC1	-64*
C/C(=N/Nc1ccccc1[N+](=O)[O-])c1ccc(C)c([N+](=O)[O-])c1	-166*
Cc1cccc(/C(N)=N/OC(=O)CCC2CCCCC2)c1	-109*
Oc1ccc(N=Nc2n[nH]c(-c3ccccc3)n2)cc1	-85*
Cc1ccc(/C=N/NC(=O)c2nn(C)cc2Cl)cc1	-108*
CC(=O)n1nc(-c2ccccc2)cc1-c1ccccc1	-133*
SMILES	aSyn UTR act
Cc1cccc(NC(=O)CNc2cc(C)ccc2C)c1	-68*
Cc1ccc(O)c(NC(=O)c2cc([N+](=O)[O-])ccc2Cl)c1	-62*
O=[N+]([O-])c1c(Nc2ccccc2O)cc(N2CCOCC2)c2nonc12	49
COc1ccc(-c2nc(-c3cccc(C)c3)nc(N3CCN(C)CC3)c2C#N)cc1	59
Cc1cccc(C)c1OCC(=O)Nc1cccc(-c2nnc(-c3ccccc3)o2)c1	-91*
CCOC(=O)c1ccc(NC(=O)C2CCCN(c3cnccn3)C2)cc1 (configuration not stated)	-88*
Cc1cc(C)nc(/N=C(\N)Nc2ccc(F)c([N+](=O)[O-])c2)n1	-124*
NS(=O)(=O)c1ccc2nc(NC(=O)c3ccc(Br)o3)sc2c1	-141*
Cc1ccc(-c2nn(-c3ccccc3)cc2/C=N/NC(=O)CSc2nnc(C)n2-c2ccccc2)cc1	-125*
O=c1c2ccccc2ncn1-c1ccc(Cl)cc1	-103*!
COCCNC(=S)N1CCC(C(=O)c2ccc3c(c2)OCCO3)CC1	-75*
O=C(Nc1cccnc1Cl)c1ccc2c(Cl)c3c(nc2c1)CCC3	-71*
O=C(CSCC(=O)Nc1ccccc1)N/N=C/c1c(O)ccc2ccccc12	76
COc1ccccc1N1CCN(c2ccnc3cc(Cl)ccc23)CC1	87
